Experimental data reported in PubChem BioAssay AID614 (Sanford-Burnham Center for Chemical Genomics, 2007).
The whole screen tested about 21,000 compounds, of which fewer than 10 were called active.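 Rule for the calls: active = inhibition above 50% at the 20 µM single-dose screen; inactive = the rest.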 A selection follows.

Target: Alkaline phosphatase, tissue-nonspecific isozyme (Homo sapiens) (UniProt P05186)
Assay: blockers of alkaline phosphatase TNAP activity – biochemical, colorimetric, phosphate release readout, primary screen (AID 614)
Conditions: purified TNAP, pNPP, malachite green phosphate absorbance; at 20 µM; active compounds read high

Alkaline phosphatase, tissue-nonspecific isozyme (Homo sapiens), sequence (P05186 whole entry, looked up): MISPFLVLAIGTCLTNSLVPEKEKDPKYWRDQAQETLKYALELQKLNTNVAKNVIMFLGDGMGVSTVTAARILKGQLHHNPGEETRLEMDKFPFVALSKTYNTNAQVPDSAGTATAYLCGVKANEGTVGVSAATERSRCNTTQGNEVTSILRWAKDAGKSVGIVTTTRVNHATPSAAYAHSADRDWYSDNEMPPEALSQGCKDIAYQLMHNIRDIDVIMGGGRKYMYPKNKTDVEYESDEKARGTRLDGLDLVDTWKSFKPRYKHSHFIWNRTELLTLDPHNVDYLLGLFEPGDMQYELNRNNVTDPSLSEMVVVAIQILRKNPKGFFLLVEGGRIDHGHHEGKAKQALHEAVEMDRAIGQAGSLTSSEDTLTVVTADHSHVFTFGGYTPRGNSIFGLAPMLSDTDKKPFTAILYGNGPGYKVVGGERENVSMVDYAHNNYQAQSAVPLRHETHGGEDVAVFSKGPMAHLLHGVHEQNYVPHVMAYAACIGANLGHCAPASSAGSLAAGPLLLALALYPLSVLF

inhibition, inactive:
CC1CCN(C(=O)Cn2cc(C(=O)c3ccco3)c3ccccc32)CC1 14.2%
O=C(c1ccccc1)N1CCN(C(=O)N2CCCCC2)CC1 -5.7%
CC1C(c2ccccc2)=[N+]([O-])C2(CCCC2)N1O (stereo not drawn) 12.6%
Cc1nonc1OCCn1nnnc1N 8.7%
O=C(OC(C(=O)NC1CCCC1)c1ccc(F)cc1)c1ccno1 (stereo not drawn) 0%
CCc1ccccc1NC(=O)CSc1nnc([C@@H](NC(=O)OC(C)(C)C)C(C)C)o1 4.3%
CC1OC2C(OC1C)N(S(C)(=O)=O)CCN2S(C)(=O)=O (stereo not drawn) 10%
O=C(CCN1C(=O)c2ccccc2C1=O)Nc1ccncc1 7.9%
CCOC(=O)CSc1nc2sc3c(c2c(=O)[nH]1)CC(C)(C)OC3 -12.8%
COc1ccc(-c2cc(C(F)(F)F)n3nc(C(=O)N4CCOCC4)c(Cl)c3n2)cc1 6%
C=C(Br)Cn1c(CCCC)nc2ccccc21 0%
COc1ccc(Br)cc1/C=N/n1c(C)nnc1C 8.2%
CCC(=O)Nc1sc(C(=O)N2CCCCC2)c(C)c1C#N -23.7%
CCCCNc1nc2ccccc2nc1NS(=O)(=O)c1cccs1 1.2%
COc1cc(C2C(C(=O)c3sc(C)nc3C)=C(O)C(=O)N2CCN(C)C)cc(OC)c1OC (stereo not drawn) 13%
Cc1cc(C)c(C#N)c(SCc2ccccc2C(=O)O)n1 -0.3%
CCCCc1nc2ccccc2c(=O)n1NC(=O)c1c(O)c2cccc3c2n(c1=O)CC3 4.4%
Cc1ccc2cc(C#N)c(SCC(=O)NCC3CCCO3)nc2c1C (stereo not drawn) 8.6%
COc1ccc2c(c1OC)C(=O)OC2c1c(O)nc(SC)n(-c2ccccc2)c1=O (stereo not drawn) -0.7%
Cc1ccc2c(NC(=O)C3CC3)cccc2n1 9.9%
O=c1c(F)cn(C2CCCO2)c(=O)n1Cc1ccccc1Cl (stereo not drawn) 7.7%
COCCNC(=O)c1ccccc1-c1nc(-c2ccccc2Cl)no1 1.6%
Cc1cc(C)nc(N(C#N)CC(=O)Nc2ccccc2)n1 -15.3%
CCCCNC(=O)CSc1nccn1Cc1ccccc1 10.7%
CCC(C)NC(=O)N[C@@H](CCSC)C(=O)O (stereo partly drawn) 8.1%
O=C(Nc1cnccn1)c1cccnc1 6.7%
COc1ccc(-c2n[nH]c(C)c2-c2ccc(OC)c(OC)c2)c(O)c1 7.2%
c1nc(COc2nsnc2N2CCOCC2)cs1 5.5%
Cc1cc2ccccc2n2c(SCC(=O)N3CCN(C(=O)c4ccco4)CC3)nnc12 12.5%
CC(=O)Nc1cccc2c1[n+]([O-])c(C)c(C)[n+]2[O-] 2.9%
N#CCCN(CCC#N)c1nnc(-c2ccccc2)s1 0%
COc1ccc(Cn2cccc(NC(=O)Nc3ccc(C#N)cc3)c2=O)cc1 10.4%
CCOC(=O)CNC(=O)CSc1nnc(COc2ccc(Cl)cc2)n1CC 10.6%
CCc1nnc(NC(=O)c2nc3nccc(C)n3n2)s1 -4.2%
CNC(=O)c1cc2c(ccc3ccccc32)oc1=N 5.2%
CCN(c1ccccc1)S(=O)(=O)c1cccc(C(=O)O)c1 1.1%
CN(C)c1nc2n(c(=O)n1)CCO2 -3%
COc1ccccc1NC(=O)C1=C(C)NC2=C(C(=O)CCC2)C1c1ccc(C)o1 (stereo not drawn) -1.3%
C=CCc1cccc2cc(C(=O)N3CCN(C(=O)OCC)CC3)c(=O)oc12 5.5%
CC1Cc2ccccc2N1C(=O)CSc1nnc(-c2ccc(S(=O)(=O)N3CCCCC3)cc2)o1 (stereo not drawn) 12.2%
O=c1oc2c(CN3CCCCC3)c(O)ccc2c2c1CCCCC2 8.2%
CCn1c(SCC(=O)Nc2cc(C)c(Cl)cc2OC)nnc1-c1ccco1 10.5%
O=C(NC1CCCCC1)n1c(=O)oc2cc(S(=O)(=O)N3CCCCC3)ccc21 6.7%
Cn1c(SCC(=O)OC2CCCCC2)nnc1-c1ccc(S(=O)(=O)N2CCCC2)cc1 10.3%
O=C(NCc1cn2ccsc2n1)Nc1cccc(Cl)c1 0.5%
CCC1(C)N(O)C(C)(C)C(c2ccc(OC)cc2)=[N+]1[O-] (stereo not drawn) 8.5%
CCc1c(O)nc(SCC(=O)N2CCCCC2)n(-c2ccccc2C)c1=O 2.1%
Cc1ccc(C(C(=O)NCc2ccco2)N(CC2CCCO2)C(=O)Cn2nnc3ccccc32)cc1 (stereo not drawn) 8.3%
CC(C)=C(NC(=O)c1ccco1)C(=O)NCCc1nc2ccccc2[nH]1 9.6%
O=C(O)CCC(=O)N(Cc1ccco1)c1nc(-c2ccccc2)cs1 7.9%
COC(=O)COc1ccc(S(=O)(=O)Nc2ccc(NC(C)=O)cc2)cc1 11.9%
CCc1cccc(C)c1NC(=O)CSc1nnc(-c2ccco2)n1N 7.1%
C/C(O)=C\c1nc(=O)c2c(C)cc(C)nc2n1-c1ccccc1 10.5%
COc1ccccc1N1CCN(C(=O)c2ccc(S(=O)(=O)N3CCCCC3)cc2)CC1 11.7%
Cc1ccc(C(C)C)c(OCc2nnc(SCC(=O)Nc3nccs3)n2C)c1 -5.7%
NC(=O)C1CCN(C2OC(=O)c3ccccc32)CC1 (stereo not drawn) 0%
O=C(CSc1nnnn1-c1ccc2c(c1)CCC2)Nc1ccc2c(c1)OCCO2 -0.8%
O=C(CNCCO)NC12CC3CC(CC(C3)C1)C2 0%
Cc1nc(NC(CC(C)C)C(=O)O)c2nc(C)oc2n1 (stereo not drawn) -15%
O=C1c2oc3ccc(Br)cc3c(=O)c2C(c2cccc(F)c2)N1CCO (stereo not drawn) 10.1%
CC(C)C(=O)N1CCN(CCN=CC2=C(O)CC(c3ccco3)CC2=O)CC1 (stereo not drawn) 2.1%
CCOC(=O)c1c(NC(=O)CSc2nnc(C)c(=O)[nH]2)sc2c1CCC2 10.5%
COC(=O)C(NC(C)=O)(Nc1nc2c(s1)CCCC2)C(F)(F)F (stereo not drawn) 10.6%
